Results taken from PubChem BioAssay (Tox21).
Results filed as inconclusive are left out. A call without a number means that no potency is given here. Active and inactive are the calls of the source. Unless noted, calls come from the whole dose curve.

Legend:
[1] = Nuclear factor erythroid 2-related factor 2/antioxidant responsive element (Nrf2/ARE) small molecule agonists: qHTS cell viability counter screen in human keratinocytes (AID 1919968; active = well fitted curve in the direction sought with a large enough effect in the repeat runs; an effect the other way counts as inactive or inconclusive; note: nearly all actives have a fitted effect of over 55% in size; note: potency is the fitted concentration of half-maximal effect)
Method in brief: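 Cytotoxicity was multiplexed with the Nrf2/ARE luciferase assay in the same wells. Stably transfected HaCaT keratinocytes were treated with test compounds for 23 h at 37 C. Cell viability was then measured by CellTiter-Fluor fluorescence.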

[2] = Nuclear factor erythroid 2-related factor 2/antioxidant responsive element (Nrf2/ARE) small molecule agonists: luciferase reporter gene qHTS assay in human keratinocytes (AID 1919969); note: nearly all actives have a fitted effect of over 35% in size; note: potency is the fitted concentration of half-maximal effect
[3] = target: Gonadotropin-releasing hormone receptor (Homo sapiens) (UniProt P30968); assay: Human gonadotropin-releasing hormone receptor (GnRHR) small molecule agonists, calcium flux assay in GnRHR-HEK293 cells (AID 1920063); note: nearly all actives have a fitted effect of over 35% in size; note: potency is the fitted concentration of half-maximal effect
Method in brief: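 Agonist activity was measured as intracellular calcium flux in HEK293 cells engineered to stably express human GnRHR. After dye loading for 1 hour at 37 C, compounds in DMSO were added and fluorescence was followed for 3 minutes.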

[4] = target: KiSS-1 receptor (Homo sapiens) (UniProt Q969F8); assay: Human kisspeptin (KISS1R) small molecule agonists, calcium flux assay in KISS1R-HEK293 cells (AID 1920064; active = well fitted curve in the direction sought with a large enough effect in the repeat runs; an effect the other way counts as inactive or inconclusive)
Method in brief: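 Agonist activity is monitored as intracellular calcium rise in engineered HEK293 cells carrying human KISS1R. Cells are dye-loaded for 1 h at 37 C before compound addition, and fluorescence is recorded for 3 min.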

[5] = p53 small molecule agonists, cell-based qHTS assay with rat liver microsomes: qHTS cell viability counter screen (AID 1963580); note: nearly all actives have a fitted effect of over 45% in size
Method in brief: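 Cytotoxicity counter screen: intracellular ATP read by CellTiter-Glo luminescence in the p53 reporter wells. HCT-116 p53RE-bla cells were treated for 16 h at 37 C alongside rat liver microsomes and NADPH, each 0.5 mg/mL final.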

[6] = target: 5-hydroxytryptamine receptor 2A (Homo sapiens) (UniProt P28223); assay: 5-hydroxytryptamine receptor 2A (HTR2A) small molecule antagonists, cell-based qHTS assay (AID 1963586); note: nearly all actives have a fitted effect of over 45% in size
Method in brief: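 CHO cells stably expressing human HTR2A were plated for 18 h at 37 C, then loaded with calcium dye for 1 h. Compounds were preincubated 5 min at room temperature before DOI (4 nM solution) was added. Kinetic fluorescence was read for 3 min.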

[7] = target: 5-hydroxytryptamine receptor 2A (Homo sapiens) (UniProt P28223); assay: 5-hydroxytryptamine receptor 2A (HTR2A) small molecule agonists, cell-based qHTS assay (AID 1963587); note: nearly all actives have a fitted effect of over 30% in size
Method in brief: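 Kinetic calcium-flux fluorescence (2 min, 1 sec intervals) after compound addition in agonist mode. HTR2A-CHO cells were cultured 18 h, then dye-loaded 1 h at 37 C.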

[8] = target: Muscarinic acetylcholine receptor M1 (Homo sapiens) (UniProt P11229); assay: Cholinergic receptor muscarinic 1 (CHRM1) small molecule antagonists, cell-based qHTS assay (AID 1963588); note: nearly all actives have a fitted effect of over 40% in size; note: potency is the fitted concentration of half-maximal effect
Method in brief: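 Compounds were tested at 15 concentrations in three independent runs. Dye-loaded CHRM1-CHO cells were exposed 5 min at room temperature before stimulation by acetylcholine added at 50nM. Intracellular calcium was read kinetically on FDSS for 3 min.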

[9] = target: Muscarinic acetylcholine receptor M1 (Homo sapiens) (UniProt P11229); assay: Cholinergic receptor muscarinic 1 (CHRM1) small molecule agonists, cell-based qHTS assay (AID 1963589); note: nearly all actives have a fitted effect of over 35% in size
Method in brief: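 Cells were plated and incubated 18 h at 37 C/5% CO2, loaded with calcium dye for 1 h at 37 C, then treated with compounds in DMSO. Fluorescence was recorded kinetically at 1 sec intervals.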

[10] = cAMP Responsive Elements (CRE) small molecule agonists, cell-based qHTS assay (AID 1963590)
Method in brief: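 Cells carrying a CRE-driven beta-lactamase reporter (HEK 293T) are seeded, incubated overnight (18 h), and treated with test compounds for 3 h at 37 C; reporter activity is then detected with a FRET substrate after 2 h at room temperature.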

[11] = cAMP Responsive Elements (CRE) small molecule antagonists, cell-based qHTS assay (AID 1963591; active = well fitted inhibition curve with a large enough effect in the signal ratio in the repeat runs, not every such curve was filed as active; the % refers to the signal ratio)
Method in brief: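 Cells (CRE-bla HEK 293T, DMEM with 10% dialyzed FBS and 25 mM HEPES) are seeded and incubated 18 h. Compounds are added with NKH477 agonist at 0.25 uM final for 3 h, then FRET substrate for 2 h.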

[12] = target: Beta-2 adrenergic receptor (Homo sapiens) (UniProt P07550); assay: Adrenergic beta2 receptor (ADRB2) small molecule antagonists, cell-based qHTS assay (AID 1963592); note: series mostly up to about 92 µM; nearly all actives have a fitted effect of over 50% in size
Method in brief: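 Assay format: CHO-ADRB2 cells, 18-20hr seeding at 37C/5% CO2, then compound plus 1nM isoproterenol agonist mix for 0.5hr RT. Homogeneous time-resolved fluorescence cAMP detection after 1hr, expressed as 665/615 nm ratio.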

[13] = target: D(2) dopamine receptor (Homo sapiens) (UniProt P14416); assay: Dopamine D2 receptor (DRD2) small molecule antagonists, cell-based qHTS assay (AID 1963595; active = well fitted inhibition curve with a large enough effect in the signal ratio in the repeat runs, with a control signal flat; the % refers to the signal ratio)
Method in brief: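 Antagonist mode in DRD2-HEK293 cells: after compound addition with 0.1 mM Ro20-1724, cells received quinpirole (12 nM) and NKH477 (200 nM) for 30 min at room temperature; HTRF cAMP read after 1 h detection.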

[14] = G protein-coupled receptor (GPCR) small molecule agonists, calcium flux assay: HEK293 wild type cell line counter screen (AID 1920065)
Method in brief: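 Seed cells, incubate 18 h (37 C, 5% CO2); add calcium dye, 1 h at 37 C; pin-transfer compounds, ATP control or DMSO; read fluorescence 480/540 nm each second for 3 min.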

[15] = p53 small molecule agonists, cell-based qHTS assay with human liver microsomes (AID 1963577)
Method in brief: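 Compounds act here after metabolic activation: human liver microsomes and NADPH, both at 0.5 mg/mL final, were co-added to p53RE-bla cells. Incubation ran 16 h at 37 C, followed by LiveBLAzer detection.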

[16] = p53 small molecule agonists, cell-based qHTS assay with rat liver microsomes (AID 1963578); note: potency is the fitted concentration of half-maximal effect
Method in brief: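 Read-out is beta-lactamase reporter fluorescence (LiveBLAzer, 2 h, room temperature, dark) in p53RE-bla cells treated 16 h at 37 C with compound, rat liver microsomes and NADPH, both 0.5 mg/mL final.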

[17] = p53 small molecule agonists, cell-based qHTS assay with human liver microsomes: qHTS cell viability counter screen (AID 1963579); note: nearly all actives have a fitted effect of over 45% in size
Method in brief: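 Cells carrying the p53 response-element beta-lactamase reporter are treated for 16 h at 37 C with test compounds in the presence of human liver microsomes and NADPH (both 0.5 mg/mL final); ATP-based CellTiter-Glo luminescence then reports viability.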

[18] = p53 small molecule agonists, cell-based qHTS assay: qHTS cell viability counter screen (AID 1963581); note: nearly all actives have a fitted effect of over 45% in size
Method in brief: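 Viability was counter-screened in parallel with the p53 agonist reporter by measuring intracellular ATP luminescence in the same HCT-116 p53RE-bla wells after 16 h compound treatment at 37 C.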

[19] = target: Beta-2 adrenergic receptor (Homo sapiens) (UniProt P07550); assay: Adrenergic beta2 receptor (ADRB2) small molecule agonists, cell-based qHTS assay (AID 1963593);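 note: CHO cells stably overexpressing human ADRB2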
Method in brief: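 CHO cells stably over-expressing ADRB2 were plated overnight at 37C, then dosed with compounds plus a stimulation mix containing 100uM IBMX and 25uM Ro-20-1724 for 0.5hr at room temperature. cAMP was measured by HTRF competition, 1hr.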

[20] = target: D(2) dopamine receptor (Homo sapiens) (UniProt P14416); assay: Dopamine D2 receptor (DRD2) small molecule agonists, cell-based qHTS assay (AID 1963594); note: nearly all actives have a fitted effect of over 35% in size
Method in brief: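 cAMP accumulation in DRD2-HEK293 cells measured by HTRF after 1 h detection; compounds added 10 min before NKH477 (200nM […]) forskolin-analogue stimulation, 30 min at room temperature, with Ro20-1724 present at 0.1 mM final.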

Gonadotropin-releasing hormone receptor (Homo sapiens), sequence (P30968 whole entry, looked up): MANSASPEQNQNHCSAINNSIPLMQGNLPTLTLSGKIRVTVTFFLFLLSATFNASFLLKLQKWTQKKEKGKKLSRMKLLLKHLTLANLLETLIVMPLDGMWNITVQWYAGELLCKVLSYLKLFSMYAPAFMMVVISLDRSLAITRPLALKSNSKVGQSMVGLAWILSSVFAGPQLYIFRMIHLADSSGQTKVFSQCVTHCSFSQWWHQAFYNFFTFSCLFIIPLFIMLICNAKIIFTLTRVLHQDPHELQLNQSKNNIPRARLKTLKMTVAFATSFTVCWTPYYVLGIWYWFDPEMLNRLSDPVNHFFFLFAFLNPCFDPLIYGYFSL
Beta-2 adrenergic receptor (Homo sapiens), sequence (P07550 whole entry, looked up): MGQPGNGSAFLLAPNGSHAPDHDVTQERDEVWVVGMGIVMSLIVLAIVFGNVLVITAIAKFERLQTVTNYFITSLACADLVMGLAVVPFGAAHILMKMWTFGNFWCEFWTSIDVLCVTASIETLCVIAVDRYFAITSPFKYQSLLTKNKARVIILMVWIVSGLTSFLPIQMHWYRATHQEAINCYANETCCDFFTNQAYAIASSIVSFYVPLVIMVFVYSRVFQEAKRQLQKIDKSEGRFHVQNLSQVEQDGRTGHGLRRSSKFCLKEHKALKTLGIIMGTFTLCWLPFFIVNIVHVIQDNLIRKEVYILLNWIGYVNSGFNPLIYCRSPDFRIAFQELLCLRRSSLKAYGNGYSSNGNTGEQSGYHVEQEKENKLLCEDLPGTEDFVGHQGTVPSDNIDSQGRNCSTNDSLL
5-hydroxytryptamine receptor 2A (Homo sapiens), sequence (P28223 whole entry, looked up): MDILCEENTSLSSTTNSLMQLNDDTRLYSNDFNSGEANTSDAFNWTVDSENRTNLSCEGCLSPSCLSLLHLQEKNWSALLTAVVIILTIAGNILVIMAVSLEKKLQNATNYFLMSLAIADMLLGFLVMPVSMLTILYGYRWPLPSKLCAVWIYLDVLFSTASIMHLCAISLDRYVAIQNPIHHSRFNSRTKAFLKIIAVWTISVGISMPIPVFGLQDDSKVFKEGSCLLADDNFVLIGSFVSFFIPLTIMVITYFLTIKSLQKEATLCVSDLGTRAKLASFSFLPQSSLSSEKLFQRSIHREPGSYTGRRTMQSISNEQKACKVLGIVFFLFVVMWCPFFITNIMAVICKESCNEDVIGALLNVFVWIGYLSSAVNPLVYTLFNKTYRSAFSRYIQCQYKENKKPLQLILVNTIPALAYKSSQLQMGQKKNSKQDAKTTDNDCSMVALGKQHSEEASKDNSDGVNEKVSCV
D(2) dopamine receptor (Homo sapiens), sequence (P14416 whole entry, looked up): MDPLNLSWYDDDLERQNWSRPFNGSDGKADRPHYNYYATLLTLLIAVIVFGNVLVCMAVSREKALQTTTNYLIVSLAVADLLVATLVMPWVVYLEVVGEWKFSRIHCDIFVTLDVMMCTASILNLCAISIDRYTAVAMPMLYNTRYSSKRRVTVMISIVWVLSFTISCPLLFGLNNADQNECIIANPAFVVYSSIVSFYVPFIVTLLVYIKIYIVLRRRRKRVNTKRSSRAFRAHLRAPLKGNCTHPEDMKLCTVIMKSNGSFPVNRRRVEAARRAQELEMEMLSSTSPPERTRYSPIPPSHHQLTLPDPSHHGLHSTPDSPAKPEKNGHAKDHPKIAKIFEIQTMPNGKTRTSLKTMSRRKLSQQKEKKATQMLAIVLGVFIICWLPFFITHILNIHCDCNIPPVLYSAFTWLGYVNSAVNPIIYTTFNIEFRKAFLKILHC
Muscarinic acetylcholine receptor M1 (Homo sapiens), sequence (P11229 whole entry, looked up): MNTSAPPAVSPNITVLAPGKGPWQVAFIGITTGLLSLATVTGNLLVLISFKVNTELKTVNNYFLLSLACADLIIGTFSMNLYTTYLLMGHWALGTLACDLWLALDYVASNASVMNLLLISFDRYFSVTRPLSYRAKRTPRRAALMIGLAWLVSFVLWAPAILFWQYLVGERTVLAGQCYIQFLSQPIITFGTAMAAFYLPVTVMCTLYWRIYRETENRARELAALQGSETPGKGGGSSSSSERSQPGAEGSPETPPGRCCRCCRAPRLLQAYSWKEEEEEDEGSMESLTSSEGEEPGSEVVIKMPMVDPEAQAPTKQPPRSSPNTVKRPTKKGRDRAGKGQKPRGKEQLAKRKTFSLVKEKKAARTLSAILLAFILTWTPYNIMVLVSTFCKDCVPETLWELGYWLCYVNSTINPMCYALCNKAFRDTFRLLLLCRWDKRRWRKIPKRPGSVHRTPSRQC
KiSS-1 receptor (Homo sapiens), sequence (Q969F8 whole entry, looked up): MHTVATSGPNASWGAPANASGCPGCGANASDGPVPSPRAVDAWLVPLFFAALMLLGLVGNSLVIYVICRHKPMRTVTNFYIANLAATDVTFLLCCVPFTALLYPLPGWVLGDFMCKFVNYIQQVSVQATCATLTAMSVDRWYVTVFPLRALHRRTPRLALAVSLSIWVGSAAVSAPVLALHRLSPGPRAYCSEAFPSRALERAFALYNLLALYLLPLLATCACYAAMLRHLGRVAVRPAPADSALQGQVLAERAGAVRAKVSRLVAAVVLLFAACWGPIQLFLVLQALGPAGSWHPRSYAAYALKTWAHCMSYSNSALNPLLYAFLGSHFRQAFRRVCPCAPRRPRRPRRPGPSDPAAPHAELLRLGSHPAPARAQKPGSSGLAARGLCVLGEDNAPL

Structure (SMILES) | Potency [1] | Potency [2] | Potency [3] | Potency [4] | Potency [5] | Potency [6] | Potency [7] | Potency [8] | Potency [9] | Potency [10] | Potency [11] | Potency [12] | Potency [13] | Potency [14] | Potency [15] | Potency [16] | Potency [17] | Potency [18] | Potency [19] | Potency [20]
CC(C)N(Cc1ccccc1)C(=O)C(C)(C)C | inactive | inactive | inactive | inactive | inactive | inactive | inactive | inactive | inactive | inactive | inactive | inactive | inactive |  |  |  |  |  |  | 
C[As+](C)(C)CC(=O)[O-] | inactive | inactive | inactive |  | inactive | inactive | inactive | inactive | inactive |  | inactive |  | inactive | inactive | inactive | inactive | inactive | inactive |  | 
BrCCCBr | inactive | inactive | inactive | inactive | inactive | inactive | inactive | inactive | inactive | inactive | inactive | inactive |  |  |  |  | inactive | inactive | inactive | inactive
O=C1OC(=O)C2C1C1(Cl)C(Cl)=C(Cl)C2(Cl)C1(Cl)Cl (centres undefined) | inactive | inactive | inactive | inactive | inactive |  | inactive | inactive | inactive | inactive | inactive | inactive | inactive |  |  |  | inactive | inactive |  | inactive
O=C1CN=C(c2ccccc2)c2cc(Cl)ccc2N1CC1CC1 | inactive | inactive | inactive | inactive | inactive | inactive | inactive | inactive | inactive | inactive |  |  | inactive |  |  |  | inactive | inactive |  | 
COc1cccc([C@@]2(O)CCCC[C@@H]2CN(C)C)c1 | inactive | inactive | inactive |  | inactive |  |  |  |  | inactive | inactive | inactive | inactive | inactive | inactive | inactive | inactive |  | inactive | inactive
CC(C)(C)NCC(O)c1ccccc1Cl (centres undefined) | inactive | inactive | inactive |  | inactive |  | inactive |  | inactive |  | inactive | inactive |  | inactive | inactive | inactive | inactive | inactive |  | 
CCOc1ccc(C(C)(C)COCc2cccc(Oc3ccccc3)c2)cc1 | inactive | inactive | inactive |  | inactive | inactive | inactive | inactive | inactive |  | inactive | inactive | inactive | inactive | inactive | inactive | inactive |  |  | inactive
N#Cc1c[nH]cc1-c1cccc2c1OC(F)(F)O2 | inactive | inactive | inactive | inactive | inactive | inactive | inactive | inactive | inactive |  |  | inactive | inactive |  |  | inactive |  |  |  | inactive
Cc1nnc2n1-c1sc(CCc3ccc(CC(C)C)cc3)cc1C(c1ccccc1Cl)=NC2C (centres undefined) | 7.5 µM (active) | inactive | inactive |  | inactive |  | inactive | inactive | inactive |  |  | inactive |  | inactive | inactive | inactive | inactive |  |  | inactive
CN(C)c1ccc(N=Nc2ccccc2)cc1 | inactive | 3.07 µM (active) | inactive |  | inactive | inactive | inactive | inactive | inactive |  | inactive | inactive | inactive | inactive | inactive | inactive | inactive | inactive |  | inactive
CO/N=C(\C(=O)OC)c1ccccc1CO/N=C(\C)c1cccc(C(F)(F)F)c1 | inactive | inactive | inactive |  | inactive |  | inactive |  | inactive |  | inactive |  | inactive | inactive | inactive | inactive | inactive | inactive |  | 
CCCC[N+](CCCC)(CCCC)CCCC | inactive | inactive | inactive |  | inactive | inactive | inactive | inactive | inactive |  | inactive | inactive | inactive | inactive | inactive | inactive | inactive | inactive |  | 
ClC(Cl)Br | inactive | inactive | inactive | inactive | inactive |  | inactive | inactive | inactive | inactive | inactive | inactive | inactive |  |  |  | inactive | inactive | inactive | inactive
BrCC1CO1 (centres undefined) | inactive | inactive | inactive | inactive | inactive |  | inactive | inactive | inactive | inactive | inactive | inactive | inactive |  |  |  | inactive |  |  | inactive
c1ccc2cc3c(cc2c1)-c1cccc2cccc-3c12 | inactive | inactive | inactive | inactive | inactive |  | inactive | inactive | inactive |  |  | inactive | inactive |  |  | 18 µM (active) | inactive | inactive | inactive | inactive
CC(C)(C)c1cc([N+](=O)[O-])cc([N+](=O)[O-])c1O | 13.6 µM (active) | 30.5 µM (active) | 38.8 µM (active) | inactive | inactive | inactive | inactive | inactive |  |  |  |  | inactive |  |  |  | inactive |  |  | inactive
CC(CC(C#N)(c1ccccc1)c1ccccc1)N(C)C (centres undefined) | inactive | inactive | inactive |  | inactive |  | inactive | 0.0105 µM (active) |  | inactive | inactive | inactive | inactive | inactive | inactive | inactive | inactive | inactive |  | inactive
